From PubChem
ELG1 repair inh: inhibitors of ELG1-dependent DNA repair in HEK293T cells; HEK293T ELG1-luciferase reporter, luminescence, 16 h; DNA damage induced by 5-fluorouridine; Potency, µM (doses to about 46.1 µM), for inactives: at the highest dose activity change, negative = inhibition, most hits filed as inhibitors; 330,000 tested, 2.3% active; note: potency is the fitted concentration of half-maximal effect; nearly all actives have a fitted effect of over 55% in size
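In this reporter screen, reduction of luminescence relative to DMSO vehicle indicated activity. Compounds and 5-fluorouridine were added together to 2,000 cells per well, incubated for 16 hr at 37 °C, then developed with ONE-Glo.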
B2AR arrestin: agonists driving beta-arrestin recruitment to human beta2-adrenergic receptor; 330,000 tested, 0.02% active; Potency, µM (top dose mostly 46.1 µM), for inactives: top-dose activation, usual class: activators; beta-arrestin recruitment to beta2AR, cell-based reporter; P07550;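 note: potency is the fitted concentration of half-maximal effect; 0% = DMSO controls and full agonism = EC100 isoproterenol or metaproterenol; nearly all actives have a fitted effect of over 65% in size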
RORg inh: ROR gamma (mouse) transcription inhibition. P51450. Drosophila S2 Gal4-RORgamma UAS-luciferase reporter, 20 h. Potency, µM (top dose mostly 53.6 µM), without a hit: at the top dose activity change, negative = inhibition, actives largely listed as inhibitors. 310,000 tested, 5.4% active; note: potency is the fitted concentration of half-maximal effect; nearly all actives have a fitted effect of over 60% in size
Target sequence (P51450 whole entry, looked up, the tested form may be a part): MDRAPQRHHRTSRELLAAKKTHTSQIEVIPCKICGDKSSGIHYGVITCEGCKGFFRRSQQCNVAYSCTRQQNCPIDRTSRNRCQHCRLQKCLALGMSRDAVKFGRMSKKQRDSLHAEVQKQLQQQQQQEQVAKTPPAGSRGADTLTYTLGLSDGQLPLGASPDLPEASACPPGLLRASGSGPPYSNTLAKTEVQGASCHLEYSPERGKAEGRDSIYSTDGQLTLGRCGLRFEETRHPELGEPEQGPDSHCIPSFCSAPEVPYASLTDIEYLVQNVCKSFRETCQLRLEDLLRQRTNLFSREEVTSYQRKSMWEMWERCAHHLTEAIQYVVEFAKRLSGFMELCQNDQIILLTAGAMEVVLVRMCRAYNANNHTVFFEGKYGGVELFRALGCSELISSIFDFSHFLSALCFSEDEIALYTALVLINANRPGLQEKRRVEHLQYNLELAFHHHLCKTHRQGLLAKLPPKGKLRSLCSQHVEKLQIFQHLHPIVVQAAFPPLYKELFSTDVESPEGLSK
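Drosophila Schneider cells stably carrying a metallothionein-driven Gal4 DBD–ROR gamma fusion and a UAS-Photinus luciferase reporter were exposed to compound for 1 hr, then induced with copper sulfate (700 uM final) for 20 hr at ambient temperature before luminescence reading.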
TSHR antag: human thyrotropin receptor antagonism; TSHR-expressing cells, TSH-stimulated cAMP HTRF, 2 h; hits give low values; activity change, negative = inhibition, % at 11.5 µM; 330,000 tested, 0.2% active;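 active = activity change below a set negative limit, meaning inhibition stronger than a set level, cut at about -70% in these data; inconclusive = activity change between two set negative limits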
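Freshly harvested TSHR cells receive pin-tooled compound, then EC80 TSH at 4nM final. After 2 hours at 37 deg C, antibody in lysis buffer and cAMP-d2 are added; 30 minutes at ambient temperature precede the HTRF read.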
Gal4-VP16 FLuc: Gal4-VP16 reporter inhibition counter-screen; Drosophila S2 Gal4-VP16 UAS-luciferase, luminescence, 20 h; Potency, µM (series often up to 53.6 µM), for the others: top-dose activity, negative = inhibition, most hits filed as inhibitors; 310,000 tested, 3.5% active; AID 2546;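 note: Gal4-VP16 expression switched on by copper sulfate through the metallothionein promoter; potency is the fitted concentration of half-maximal effect; nearly all actives have a fitted effect of over 50% in size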
The depositor's hits bear a star; u = inconclusive; x = not tested or not shown; [ ] = remark or other dose. A selection: hits, their analogues and other compounds. The true share with any hit is near 7.5%. Unless noted, calls come from the whole dose curve; as a rule, active = well fitted curve in the direction sought with a large enough effect; inconclusive = small, poorly fitted or top-dose-only effect, or another doubt; inactive = no such curve, though single readings can be large; an effect the other way counts as inactive or inconclusive. Unless noted, % is set by controls: 0 for no effect and ±100 for the full control effect.

SMILES	ELG1 repair inh	B2AR arrestin	RORg inh	TSHR antag	Gal4-VP16 FLuc
O=[N+]([O-])c1cccc(-c2cc(-c3cc(Br)ccc3O)[nH]n2)c1	16µM*	0%	7.1µM*	-29	11µM*
C[C@H]1CN([C@@H](C)CO)C(=O)c2cccc(NC(=O)c3cnccn3)c2O[C@@H]1CN(C)S(=O)(=O)c1ccc(F)cc1	10%	0%	x	12	x
O=[N+]([O-])c1cccc(S(=O)(=O)Nc2ccc(Cc3ccncc3)cc2)c1	-1%	-1%	u	-7	u
CC(OC(=O)c1snc(C(=O)NC2CCCCC2)c1N)C(=O)NC(C)(C)C (centres undefined)	u	-1%	u	-8	u
Cc1ccc(-n2c(C)nc3ncnc(-c4ccccc4)c32)cc1	-19%	0%	u	-2	-1%
O=C(CCNC(=O)c1ccc(Br)cc1)NCc1cccnc1	15%	0%	x	25	x
O=C(NCc1ccccn1)Nc1ccccc1	u	0%	-37%	-13	-15%
O=C(/C=C/c1ccccc1)NCCO	x	x	24%	x	-5%
Cc1ccc(Nc2nc3ccccc3c(=O)s2)cc1C	7%	-1%	2.8µM*	24	3.5µM*
CSCCCNC(=S)N1CCc2ccccc2C1	u	0%	3.5µM*	-1	u
CC1=C(C(=O)Nc2ccccc2)C(c2ccco2)C(C#N)=C(SCC(=O)OC(C)C)N1 (centres undefined)	u	0%	39%	-3	-5%
Cc1c(C(=O)NC(=S)Nc2ccccc2N2CCCC2)cccc1[N+](=O)[O-]	13%	0%	u	7	-100%
CCn1c(-c2ccc(-c3ccccc3)cc2)c[nH]c1=S	u	0%	1.8µM*	-5	1.6µM*
O=C(NC1=NCCS1)c1ccccc1	u	0%	-12%	-6	6%
O=C(Nc1cccc(F)c1)N1CC[C@@]2(CCCN(C(=O)c3cc(C(F)(F)F)cc(C(F)(F)F)c3)C2)C1	x	x	16%	x	14%
Cc1onc(-c2c(F)cccc2Cl)c1C(=O)NC1CC1	-3%	-1%	16%	-11	-3%
COc1cc2[nH]c(=O)n(Cc3ccccc3Cl)c(=O)c2cc1OC	-1%	0%	1%	-2	0%
COc1ccc(-c2nc(NC(C)=O)sc2-c2ccccc2)cc1	21µM*	0%	-2%	0	-2%
CCCCn1c(CCC(=O)O)nc2cc(S(=O)(=O)N3CCCC3)ccc21	4%	0%	x	27	x
Cn1cccc1/C=N/NC(N)=S	14%	0%	6.3µM*	-2	u
CCOC(=O)N/N=C1/C[C@@H](O)[C@@H](O)[C@@H]2[C@H]3C(=O)N(c4ccc(F)cc4F)C(=O)[C@@H]3CC[C@H]12	x	x	-5%[10 µM]	x	2%[10 µM]
CCCN1CN(CCc2ccccc2)CNC1=S	3%	-1%	1.1µM*	51	1.8µM*
O=C(Cn1c(=O)n(CCC(=O)N2CCCCC2)c(=O)c2sccc21)NCc1ccccc1	-1%	0%	0%	-13	-2%
C=CC(C)=C[C@@]1(C)SC(=O)C(C)=C1O	x	x	x	-20	x
CCC(=O)Nc1nc2ccccc2n1CCN1CCOCC1	8%	-2%	14µM*	7	u
SMILES	ELG1 repair inh	B2AR arrestin	RORg inh	TSHR antag	Gal4-VP16 FLuc
Cc1ccc2nc(-c3ccc(NC(=O)CCS(=O)(=O)c4ccccc4)cc3)sc2c1	u	0%	1.1µM*	-37	7.9µM*
CC(C)(C)C(=O)Nc1nnc(Cc2ccccc2)s1	u	-1%	13µM*	-13	1%
CCOC(=O)C(=N/O)/C(C)=N/NC(=O)C(=O)Nc1ccc(Cl)cc1	u	0%	-44%	-3	20µM*
C[C@H](N)C(=O)NCC(=O)N[C@H]1CSSC[C@@H](C(=O)O)NC(=O)[C@H](CO)NC(=O)[C@H]([C@@H](C)O)NC(=O)[C@H](Cc2ccccc2)NC(=O)[C@H]([C@@H](C)O)NC(=O)[C@H](CCCCN)NC(=O)[C@@H](Cc2c[nH]c3ccccc23)NC(=O)[C@H](Cc2ccccc2)NC(=O)[C@H](Cc2ccccc2)NC(=O)[C@H](CC(N)=O)NC(=O)[C@H](CCCCN)NC1=O	x	x	3%	x	-2%
Cn1ccnc1-c1nc2ccccc2[nH]c1=O	14%	0%	3.5µM*	14	3.5µM*
COc1ccc(C(=O)NNC(=O)c2ccccn2)cc1	u	-1%	7.1µM*	-3	5.6µM*
CC(=O)n1cc(N(C(=O)CCl)c2ccc(Cl)cc2)c2ccccc21	u	-1%	u	-16	u
Cc1n[nH]c(=S)n1/N=C/c1ccc(OCc2ccc(Cl)cc2Cl)cc1	u	-1%	18µM*	-23	11µM*
COc1ccc(-c2oc3cccnc3c2C#CCO)cc1	u	-1%	u	-22	-6%
Cc1cc(C)nc(NC(=NCCc2c[nH]c3ccccc23)NC(=O)C(C)(C)C)n1	u	0%	7.1µM*	1	u
Clc1nc(-c2ccccc2)c2ccccc2n1	9%	0%	-16%	-1	4%
CC(C)(C)NC(=O)C(c1ccc(I)cc1)N(CCN1CCOCC1)C(=O)CCCNC(=O)c1ccccc1 (centres undefined)	x	x	2%	x	-7%
CN1CCN(c2nc(-c3ccccn3)nc3ccccc23)CC1	u	0%	-30%	48	-17%
Cc1cc([N+](=O)[O-])nn1CC(=O)NNC(=S)Nc1ccc(Cl)cc1	-5%	0%	16µM*	-3	u
CN(C)S(=O)(=O)c1cccc(NC(=O)CSc2nc3ccccc3n2-c2ccccc2)c1	18µM*	0%	36%	7	4%
CCOC(CN1CCN(CC(C)C(=O)c2ccccc2)CC1)c1ccccc1 (centres undefined)	x	x	11%	x	-1%
C/C(=N\NC(=S)NC(C)C)c1cccc([N+](=O)[O-])c1	-10%	-1%	1.3µM*	-1	4µM*
Cc1ccc(C(=O)/C=C\C(=O)c2ccc(C)cc2)cc1	u	5%	-94%	3	10µM*
COc1ccc(S(=O)(=O)N2CCCCC2)cc1NCC(=O)Nc1ccc(C)cc1	-16%	-1%	28%	2	3.5µM*
COCCn1c(=NC(=O)CSCC(=O)NC2CCCCC2)sc2cc(OC)ccc21	u	3%	9%	-18	1%
O=[N+]([O-])c1ccccc1Oc1ccc(Cl)c2cccnc12	13%	0%	u	-16	8%
COc1cc2c(cc1NC(=O)COC(=O)[C@@H](NC(=O)c1ccccc1)C(C)C)oc1ccccc12	u	0%	8.9µM*	-17	u
COc1ccc(-c2nc3c4c(ncn3n2)-c2ccccc2CC42CCCC2)cc1	-6%	-1%	-6%	-1	-14%
Cc1cc(C)c2c(NC(=S)NC(=O)c3ccccc3)n[nH]c2n1	1%	0%	5.6µM*	-5	u
CCc1ccc(C(=O)/C=C/c2ccc([N+](=O)[O-])o2)cc1	u	u	u	-30	8.9µM*
COC(=O)[C@@]1(Cc2ccc(F)cc2)[C@H]2c3cc(C(=O)N(C)C)n(Cc4ccc(O)c(OC)c4)c3C[C@H]2CN1C(=O)c1ccccc1	x	x	u	x	-7%
